Measured values published in PubChem BioAssay (NCATS).
“And” between values parts separate entries of the source, which are not always exact repeats. Equal entries are not always repeated. Results filed as inconclusive are left out. The source made the active and inactive calls. Calls come from the whole dose curve. Numbered stars: 1 amine (or outer) side, 2 acyl side, 3 side chain; on linkers, the order of the positions; unused ones are H or OH. Bridge positions count the residues as written; N and C are the ends. Square brackets hold non-standard residues; d marks the D form. Peptide text beside a SMILES is read from it. * marks the point of attachment. X6 = NC1=N[C@@H](O)C[C@H]([C@H](N[*:1])C(=O)[*:2])N1; ΔAla(Z-3-ureido) = NC(=O)N/C=C(\N)C(=O)O; β3hOrn = NCCC[C@H](N)CC(=O)*; Dap = NC[C@H](N)C(=O)O

Assays:
[1] = Primary qHTS for inhibitors of SARS-S pseudo-typed particle cell entry (AID 1479145); settings: outcome: dose series up to 57.1 µM unless noted; note: nearly all actives have a fitted effect of over 45% in size
[2] = Primary qHTS for Huh7 cytotoxicity: counterscreen for inhibitors of MERS-S pseudotyped particle cell entry (AID 1479147); settings: outcome: dose series up to 57.1 µM unless noted
[3] = Primary qHTS for inhibitors of MERS-S pseudo-typed particle cell entry (AID 1479149); settings: outcome: dose series up to 57.1 µM unless noted; note: nearly all actives have a fitted effect of over 60% in size
[4] = Primary qHTS for Vero E6 cytotoxicity: counterscreen for inhibitors of SARS-S pseudo-typed particle cell entry (AID 1479150); settings: outcome: dose series up to 57.1 µM unless noted
[5] = Cytotoxicity counterscreen for inhibitors of SARS-CoV-2 cell entry (AID 1645845); settings: outcome: dose series up to 57.1 µM unless noted; note: nearly all actives have a fitted effect of over 50% in size
Summary of the method: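 After a 15 min room-temperature ATPLite 1step step, luminescence reflected ATP remaining in HEK293-ACE2 cells exposed to compound for 1 h plus 48 h at 37 C, with percent activity set by cell and no-cell controls.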

[6] = Primary qHTS to identify inhibitors of SARS-CoV-2 cell entry (AID 1645846); settings: SARS-CoV-2 pseudovirus cell entry assay, luminescence; activity change, negative = inhibition: at 57.1 µM (top of the series) unless noted; note: nearly all actives have a fitted effect of over 45% in size
Summary of the method: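 HEK293-ACE2 (Expi293F, stable hACE2), 1500 cells/well, o/n 37C; cpd 23 nL pin, 1 h; MLV-PP w/ SARS-CoV-2-S (Wuhan-Hu-1, Δ19 C-term); 48 h 37C; Bright-Glo luminescence; normalized vs S-PP and bald PP.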

OC[C@H]1O[C@@H](c2ccc(F)c(Cc3cc4ccccc4s3)c2)[C@H](O)[C@@H](O)[C@@H]1O
-24.7%: activity change, negative = inhibition [6]
inactive: Potency [1] | Potency [2] | Potency [3] | Potency [4] | Potency [5]

CO[C@H]1C[C@@H](O[C@@H]2/C(C)=C/C[C@@H]3C[C@@H](C[C@]4(CC[C@H](C)[C@@H](C5CCCCC5)O4)O3)OC(=O)[C@@H]3C=C(C)/C(=N/O)[C@H]4OC/C(=C\C=C\[C@@H]2C)[C@]43O)O[C@@H](C)[C@H]1O
inactive: Potency [1] | Potency [2] | Potency [3] | Potency [4] | Potency [5] | Potency [6]

CCCN(CC)C(CC)C(=O)Nc1c(C)cccc1C (stereo unspecified)
inactive: Potency [1] | Potency [2] | Potency [3] | Potency [4] | Potency [5]
-22.8%: activity change, negative = inhibition [6]

C=C1CC2C3CCC4=CC(=O)C=C[C@]4(C)[C@@]3(F)[C@@H](O)C[C@]2(C)[C@@]1(O)C(=O)COC(C)=O (stereo partly specified)
inactive: Potency [1] | Potency [2] | Potency [3] | Potency [4] | Potency [5] | Potency [6]

O=C(O)c1ccc(NC(=O)[C@H](Cc2ccc(O)cc2)NC(=O)c2ccccc2)cc1
inactive: Potency [1] | Potency [2] | Potency [3] | Potency [4] | Potency [5]
-10.6%: activity change, negative = inhibition [6]

N[C@H](Cc1ccccc1)C(=O)O
inactive: Potency [1] | Potency [2] | Potency [3] | Potency [4] | Potency [5]
-27.4% [at 27.1 µM]: activity change, negative = inhibition [6]

CCC(=O)OCC(=O)[C@]1(OC(=O)CC)[C@H](C)C[C@H]2[C@H]3[C@H]([C@@H](O)C[C@@]21C)[C@@]1(C)C=CC(=O)C=C1C[C@H]3Cl
inactive: Potency [1] | Potency [2] | Potency [3] | Potency [4] | Potency [5]
-6.25%: activity change, negative = inhibition [6]

O=S(O)CNc1ccc(S(=O)(=O)c2ccc(NCS(=O)O)cc2)cc1
3.29%: activity change, negative = inhibition [6]
inactive: Potency [1] | Potency [2] | Potency [3] | Potency [4] | Potency [5]

C=C1/C(=C/C=C2\CCC[C@]3(C)[C@@H]([C@H](C)/C=C/C=C/C(O)(CC)CC)CC[C@@H]23)C[C@@H](O)C[C@@H]1O
inactive: Potency [1] | Potency [2] | Potency [3] | Potency [4] | Potency [5]
-5.54%: activity change, negative = inhibition [6]

CN1CCc2nc(C(=O)N[C@@H]3C[C@@H](C(=O)N(C)C)CC[C@@H]3NC(=O)C(=O)Nc3ccc(Cl)cn3)sc2C1
inactive: Potency [1] | Potency [2] | Potency [3] | Potency [4] | Potency [5]
-19.9%: activity change, negative = inhibition [6]

C[C@@H](O)[C@H]1C(=O)N2C(C(=O)O)=C(S[C@@H]3CN[C@H](C(=O)Nc4cccc(C(=O)O)c4)C3)[C@H](C)[C@H]12
0.84%: activity change, negative = inhibition [6]
inactive: Potency [1] | Potency [2] | Potency [3] | Potency [4] | Potency [5]

CC1(C)S[C@H]2[C@H](NC(=O)[C@@H](N)c3ccc(O)cc3)C(=O)N2[C@H]1C(=O)O
inactive: Potency [1] | Potency [2] | Potency [3] | Potency [4] | Potency [5]
-1.08% and -18.3%: activity change, negative = inhibition [6]

NCCC[C@H](N)CC(=O)N[C@H]1CNC(=O)[C@H]([C@H]2C[C@H](O)N=C(N)N2)NC(=O)/C(=C/NC(N)=O)NC(=O)[C@H](CO)NC(=O)[C@H](CO)NC1=O (β3hOrn-[Dap]SS[ΔAla(Z-3-ureido)][X6]; lactam 1-C)
inactive: Potency [1] | Potency [2] | Potency [3] | Potency [4] | Potency [5] | Potency [6]

O=C(O[C@H]1C[N+]2(CCCOc3ccccc3)CCC1CC2)C(O)(c1cccs1)c1cccs1
inactive: Potency [1] | Potency [2] | Potency [3] | Potency [4] | Potency [5]
-28.6%: activity change, negative = inhibition [6]

Oc1c(Br)cc(Br)cc1CNC1CCC(O)CC1 (stereo unspecified)
-15.3%: activity change, negative = inhibition [6]
inactive: Potency [1] | Potency [2] | Potency [3] | Potency [4] | Potency [5]

CO[C@H]1/C=C\O[C@@]2(C)Oc3c(C)c(O)c4c(O)c(c5c(nc6cc(C)ccn65)c4c3C2=O)NC(=O)/C(C)=C\C=C/[C@H](C)[C@H](O)[C@@H](C)[C@@H](O)[C@@H](C)[C@H](OC(C)=O)[C@@H]1C
-25.8%: activity change, negative = inhibition [6]
inactive: Potency [1] | Potency [2] | Potency [3] | Potency [4] | Potency [5]

NC(=O)OCC(O)COc1ccc(Cl)cc1 (stereo unspecified)
inactive: Potency [1] | Potency [2] | Potency [3] | Potency [4] | Potency [5] | Potency [6]

O=C(OCCO)c1ccccc1O
-11%: activity change, negative = inhibition [6]
inactive: Potency [1] | Potency [2] | Potency [3] | Potency [4] | Potency [5]

NC(=O)C1CCCN1C(=O)C(Cc1cnc[nH]1)NC(=O)C1CCC(=O)N1 (stereo unspecified)
inactive: Potency [1] | Potency [2] | Potency [3] | Potency [4] | Potency [5] | Potency [6]

C[C@H]1C[C@@H]2[C@H]([C@@H](O)C[C@@]3(C)[C@H]2CC[C@]3(O)C(=O)COC(=O)CCC(=O)O)[C@@]2(C)C=CC(=O)C=C12
-18.6%: activity change, negative = inhibition [6]
inactive: Potency [1] | Potency [2] | Potency [3] | Potency [4] | Potency [5]

C[C@@H]1CC2C3C[C@H](F)C4=CC(=O)C=C[C@]4(C)[C@@]3(F)[C@@H](O)C[C@]2(C)[C@@]1(OC(=O)c1ccco1)C(=O)SCF (stereo partly specified)
3.79%: activity change, negative = inhibition [6]
inactive: Potency [1] | Potency [2] | Potency [3] | Potency [4] | Potency [5]
